Here are results for 40 compounds from PubChem BioAssay (NCATS).

Each structure is given as a SMILES string. Results filed as inconclusive are left out. Where a call stands in place of a potency, no number is given. A number with no mark means an inactive call. Active and inactive are the calls of the source. The call rests on the fitted dose curve; in most records, active means well fitted cell-killing curve with a large enough effect; inconclusive means small, poorly fitted or top-dose-only effect; inactive means no such curve, though single readings can be large or run the other way.
Potency means the concentration at half of the fitted maximal effect.

The assay is described as follows: qHTS of pediatric cancer cell lines to identify multiple opportunities for drug repurposing: Primary screen for A673 cells (AID 1347092). Further: nearly all actives have a fitted effect of over 45% in size. The conditions noted are these: A673 Ewing sarcoma viability, CellTiter-Glo ATP luminescence, 48 h; series mostly up to 46 µM. The source says:
Drug repurposing or repositioning has been offered as a strategy for drug development in oncology programs. This approach has special potential for childhood cancers and other rare or orphan diseases, where the expected return on new drug development has been a disincentive to pharmaceuticals. […] In this project we exploit the poly-pharmacology of drugs to discover new indications via phenotypic screening of a panel of 19 well-characterized cell lines derived from solid tumors seen in children and adolescents. The goal is to identify approved drugs with previously unrecognized anticancer properties that has the potential to reveal new mechanisms and biological processes involved in carcinogenesis or drug resistance. We employed a titration-based paradigm (quantitative high-throughput screening or qHTS), where all compounds were tested at multiple concentrations for their effect on cell viability. Concentration-response curves (CRCs) were derived directly from the primary screen, and both potency and efficacy values were used to identify compounds with robust bioactivity profiles. We screened the NIH Chemical Genomics Center (NCGC) Pharmaceutical Collection (NPC) and Mechanism Interrogation Plate (MIPE) small molecule collections of approved and investigational compounds against these cell lines; and measured metabolically active cells after 48 hours of compound treatment as a proxy for cell viability. […] Assay Submitter: Nathalia J. Martinez, National Center for Advancing Translational Sciences, National Institutes of Health, Rockville, MD, USA; email: natalia.martinez@nih.gov. Shen, M et al. Quantitative high-throughput phenotypic screening of pediatric cancer cell lines identifies multiple opportunities for drug repurposing. Oncotarget 2017 Dec 19;9(4):4758-4772. PMID 29435139.
The cells were obtained from University of North Carolina (UNC), Pediatric Preclinical Testing Program (PPT), and Coriell Institute (CI). qHTS cell viability assay: Cells were assayed in growth media at a density of 500-1,000 cells/well. Five microliters of cells were dispensed into 1,536-well, white, solid-bottom, TC-treated plates (Greiner Bio One) using a multidrop dispenser and incubated at 37 degrees C, 5% CO2, under a humidified atmosphere for 5 hours. Twenty-three nanoliters of compounds and controls (neutral control DMSO or positive control bortezomib at final concentration of 2.3 uM) were subsequently transferred by Kalypsys pintool. For primary screens, the MIPE collection was tested at 11-point dilutions (final concentrations range from 0.78 nM to 46 µM) and the NPC collection at 8-point dilutions (final concentrations range from 0.59 nM to 46 µM). Compounds tested in follow-up screens were assayed at 11-point dilutions. Cells were incubated for 48 hours, followed by addition of 3 uL of CellTiter-Glo (Promega). After a 15min incubation at room temperature, samples were analyzed for luminescence intensity using a ViewLux High-throughput CCD imager equipped with clear filters.
Consider `CC(=O)O[C@@]12CO[C@@H]1C[C@H](O)[C@@]1(C)C(=O)[C@H](O)C3=C(C)[C@@H](OC(=O)[C@H](O)[C@@H](NC(=O)OC(C)(C)C)c4ccccc4)C[C@@](O)([C@@H](OC(=O)c4ccccc4)[C@H]21)C3(C)C`, for which the Potency was 0.001 µM (active).
As for `CN(C)CCCN1c2ccccc2Sc2ccc(Cl)cc21`, the Potency was 21.1 µM (active).
For the compound `NC(=O)NC(=O)Cc1ccccc1`, the Potency entry is “inactive”.
On to `C/C(=C(\CCOP(=O)(O)O)SC(=O)c1ccccc1)N(C=O)Cc1cnc(C)nc1N`, for which the activity change, negative = cytotoxic is -0.171% [at 4.84 µM].
On to `NC(CSCC(=O)O)C(=O)O` (stereo not given), for which the Potency entry is “inactive”.
On to `C[C@@H](O)[C@H](N)C(=O)O`, for which the Potency entry was “inactive”.
Turning to `C=Cc1c(C)c2cc3[nH]c(cc4nc(cc5nc(cc1[nH]2)C(C)=C5CCC(=O)O)C(CCC(=O)O)=C4C)c(C)c3C=C`, the Potency result is “inactive”.
Take `CCN(CC)CCSC(=O)C(c1ccccc1)c1ccccc1`: the Potency is 21.1 µM (active).
Same read-out and setting: under `Cc1cccc(C)c1NC(=O)CN(CC(=O)O)CC(=O)O` stands “inactive”; under `C=CCn1c(=O)n([C@@H]2O[C@H](CO)[C@@H](O)[C@H]2O)c2nc(N)[nH]c(=O)c21`, “inactive”.
For the compound `CCOc1ccc2ccccc2c1C(=O)N[C@@H]1C(=O)N2[C@@H]1SC(C)(C)[C@@H]2C(=O)O`, the Potency result is “inactive”.
Turning to `COc1cc(C(=O)N2CCOCC2)cc(OC)c1OC`, the Potency entry is “inactive”.
On to `CCN(CC)CCCC(C)Nc1c2ccc(Cl)cc2nc2ccc(OC)cc12` (stereo not given), for which the Potency is 21.1 µM (active).
In the case of `CCCCC(CC)COC(=O)c1ccccc1O` (stereo not given), the Potency result is “inactive”.
On the same count and under the same terms, under `OC[C@H]1O[C@@H](O[C@@H]2[C@@H](CO)O[C@](O)(CO)[C@H]2O)[C@H](O)[C@@H](O)[C@H]1O` stands “inactive”.
For the compound `C[C@@H]1C[C@H]2[C@@H]3C[C@H](F)C4=CC(=O)C=C[C@]4(C)[C@@]3(F)[C@@H](O)C[C@]2(C)[C@@]1(O)C(=O)CO`, the Potency result is “inactive”.
For the compound `O=C(O)c1ccccc1-c1ccc(C(F)(F)F)cc1`, the Potency result was “inactive”.
As for `CCCn1cnc2c1c(=O)n(CCCCC(C)=O)c(=O)n2C`, the Potency entry was “inactive”.
Turning to `CCCCCCCCCCCCCCCCCCOCC(O)CO` (stereo not given), the Potency result is “inactive”.
In the case of `NC(=O)N/N=C/c1ccc([N+](=O)[O-])o1`, the Potency is 48.6 µM (active).
For the compound `CC(C)C(=O)c1c(C(C)C)nn2ccccc12`, the Potency result is “inactive”.
`CCn1cc(C(=O)O)c(=O)c2cnc(N3CCNCC3)nc21`: the Potency result was “inactive”.
Take `NC1CCN(c2cccc(Cl)n2)CC1`: the Potency entry is “inactive”.
The same measure, in the same setting: the result for `NS(=O)(=O)c1cc2c(cc1Cl)NC(CSCc1ccccc1)=NS2(=O)=O` reads “inactive”; that for `CN1[C@@H]2CC[C@H]1CC(OC(=O)C(O)c1ccccc1)C2` (stereo not given in full), “inactive”; that for `CCCCN(CCCC)CCCOC(=O)c1ccc(N)cc1`, “inactive”.
Consider `NCC(=O)CCC(=O)O`, for which the Potency entry is “inactive”.
`N[C@@H](CSCCCO)C(=O)O`: the Potency entry is “inactive”.
On the same count and under the same terms, the result for `COc1ccc2cc1Oc1cc3c(cc1OC)CC[N+](C)(C)[C@H]3Cc1ccc(cc1)Oc1c(OC)c(OC)cc3c1[C@@H](C2)[N+](C)(C)CC3` reads “inactive”; that for `O=C(O)[C@H](O)c1ccccc1`, “inactive”; that for `OCc1cc(C(O)CNCCCCCCOCCCCc2ccccc2)ccc1O` (stereo not given), 21.1 µM (active).
As to `Cc1cc2c(cc1S(N)(=O)=O)S(=O)(=O)CCC2`, the Potency result was “inactive”.
On the same count and under the same terms, under `C[C@@H]1CCN(C(=O)[C@H](CCCN=C(N)N)NS(=O)(=O)c2cccc3c2NC[C@H](C)C3)[C@@H](C(=O)O)C1` stands “inactive”.
As to `Nc1ccc(S(=O)(=O)Nc2ccc(Cl)nn2)cc1`, the Potency entry was “inactive”.
Same read-out and setting: the result for `CC1=C(CC(=O)O)c2cc(F)ccc2/C1=C\c1ccc(S(C)(=O)=O)cc1` reads “inactive”; that for `CC(C)c1c(C(=O)Nc2ccccc2)c(-c2ccccc2)c(-c2ccc(F)cc2)n1CC[C@@H](O)C[C@@H](O)CC(=O)O`, 21.1 µM (active); that for `CCOC(=O)[C@H](CCc1ccccc1)N[C@@H](C)C(=O)N1C(=O)N(C)C[C@H]1C(=O)O`, “inactive”.
Take `O=C(O)c1ccccc1O`: the Potency entry is “inactive”.
Still for that read-out and setting: under `CC(C)(C)C(=O)NCCCC(=O)O` stands “inactive”.
For the compound `Nc1ccc(S(=O)(=O)Nc2nccs2)cc1`, the Potency result is “inactive”.
